Experimental data reported in the supplement of paper PMC11732987, “Enantioselective OTUD7B fragment discovery through chemoproteomics screening and high-throughput optimisation” (Communications Chemistry, 2025).

Tests used:
Assay in all cases: log2 ratio of Biotin-Ahx-Ub-VS probe labelling (fragment/DMSO); higher = less target engagement (more negative = stronger competition), active = hit call of the paper (q ≤ 0.05, log2 ratio ≤ -1)
Settings in all cases: compound concentration: 200 uM; treatment time: 3 h
USP19 = molecular target: T1, USP19 (UniProt O94966)
T1 sequence (whole entry): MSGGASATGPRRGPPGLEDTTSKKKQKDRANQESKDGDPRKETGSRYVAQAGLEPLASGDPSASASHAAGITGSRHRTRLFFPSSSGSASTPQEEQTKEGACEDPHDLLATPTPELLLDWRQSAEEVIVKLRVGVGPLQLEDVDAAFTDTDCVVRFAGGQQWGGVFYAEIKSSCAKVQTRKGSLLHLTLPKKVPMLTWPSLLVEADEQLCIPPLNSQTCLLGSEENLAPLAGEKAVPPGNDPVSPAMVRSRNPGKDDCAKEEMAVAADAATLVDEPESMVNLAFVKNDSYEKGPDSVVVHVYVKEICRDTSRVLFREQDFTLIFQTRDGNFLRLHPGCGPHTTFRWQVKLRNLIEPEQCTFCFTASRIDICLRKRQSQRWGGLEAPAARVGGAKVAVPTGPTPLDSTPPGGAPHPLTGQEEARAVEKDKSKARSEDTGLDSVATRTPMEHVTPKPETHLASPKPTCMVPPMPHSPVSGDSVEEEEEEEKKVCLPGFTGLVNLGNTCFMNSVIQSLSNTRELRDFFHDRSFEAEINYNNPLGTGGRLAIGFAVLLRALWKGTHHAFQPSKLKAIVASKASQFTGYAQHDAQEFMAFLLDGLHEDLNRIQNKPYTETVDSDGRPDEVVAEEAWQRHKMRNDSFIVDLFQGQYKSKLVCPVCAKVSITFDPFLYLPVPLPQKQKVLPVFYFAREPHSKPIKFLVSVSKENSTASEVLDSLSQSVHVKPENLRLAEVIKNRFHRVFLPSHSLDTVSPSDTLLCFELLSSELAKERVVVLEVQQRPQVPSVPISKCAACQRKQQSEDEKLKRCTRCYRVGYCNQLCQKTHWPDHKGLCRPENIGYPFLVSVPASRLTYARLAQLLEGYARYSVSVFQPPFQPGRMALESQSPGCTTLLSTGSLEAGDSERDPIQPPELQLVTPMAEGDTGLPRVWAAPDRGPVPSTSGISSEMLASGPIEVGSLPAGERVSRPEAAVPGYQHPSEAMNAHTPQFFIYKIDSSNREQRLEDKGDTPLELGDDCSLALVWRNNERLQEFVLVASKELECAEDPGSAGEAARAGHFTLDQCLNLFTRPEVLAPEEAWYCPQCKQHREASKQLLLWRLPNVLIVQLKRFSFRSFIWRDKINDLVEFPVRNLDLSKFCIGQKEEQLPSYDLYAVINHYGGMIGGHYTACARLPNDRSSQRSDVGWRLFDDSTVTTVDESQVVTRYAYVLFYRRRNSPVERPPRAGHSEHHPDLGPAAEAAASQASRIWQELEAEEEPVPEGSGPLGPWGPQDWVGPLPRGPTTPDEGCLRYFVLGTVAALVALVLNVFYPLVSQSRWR
Method in brief: (§1)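 Fragment (200 µM) or vehicle was incubated for 3 h with triplicate HEK293T lysate samples of 495 µg, which were then treated with Biotin-Ahx-Ub-VS at 0.5 µM final for 1 h. Labelled DUBs were enriched on NeutrAvidin, digested with LysC and trypsin, and analysed by diaPASEF LC-MS/MS. Values are average log2 fragment/vehicle ratios from an unpaired t-test on global-median-normalised Spectronaut label-free quantities, using proteins with ≥2 unique peptides.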

USP22 = molecular target: T2, USP22 (UniProt Q9UPT9)
T2 sequence (whole entry): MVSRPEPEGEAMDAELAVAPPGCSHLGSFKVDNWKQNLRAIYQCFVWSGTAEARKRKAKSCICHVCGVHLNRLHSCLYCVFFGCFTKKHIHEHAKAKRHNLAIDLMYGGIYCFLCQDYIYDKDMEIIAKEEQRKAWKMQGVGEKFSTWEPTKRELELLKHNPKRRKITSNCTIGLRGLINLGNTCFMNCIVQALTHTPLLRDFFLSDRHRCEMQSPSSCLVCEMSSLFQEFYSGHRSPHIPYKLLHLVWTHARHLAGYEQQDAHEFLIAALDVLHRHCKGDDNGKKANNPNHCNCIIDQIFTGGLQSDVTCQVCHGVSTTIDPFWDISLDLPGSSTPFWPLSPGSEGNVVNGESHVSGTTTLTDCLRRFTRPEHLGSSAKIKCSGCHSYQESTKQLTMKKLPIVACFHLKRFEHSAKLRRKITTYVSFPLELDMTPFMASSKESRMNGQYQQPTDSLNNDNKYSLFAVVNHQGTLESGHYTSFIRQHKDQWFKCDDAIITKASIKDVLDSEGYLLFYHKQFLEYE
Method in brief: as §1

USP24 = USP24 (UniProt Q9UPU5)
Method in brief: as §1

USP25 = molecular target: T3, USP25 (UniProt Q9UHP3)
T3 sequence (whole entry): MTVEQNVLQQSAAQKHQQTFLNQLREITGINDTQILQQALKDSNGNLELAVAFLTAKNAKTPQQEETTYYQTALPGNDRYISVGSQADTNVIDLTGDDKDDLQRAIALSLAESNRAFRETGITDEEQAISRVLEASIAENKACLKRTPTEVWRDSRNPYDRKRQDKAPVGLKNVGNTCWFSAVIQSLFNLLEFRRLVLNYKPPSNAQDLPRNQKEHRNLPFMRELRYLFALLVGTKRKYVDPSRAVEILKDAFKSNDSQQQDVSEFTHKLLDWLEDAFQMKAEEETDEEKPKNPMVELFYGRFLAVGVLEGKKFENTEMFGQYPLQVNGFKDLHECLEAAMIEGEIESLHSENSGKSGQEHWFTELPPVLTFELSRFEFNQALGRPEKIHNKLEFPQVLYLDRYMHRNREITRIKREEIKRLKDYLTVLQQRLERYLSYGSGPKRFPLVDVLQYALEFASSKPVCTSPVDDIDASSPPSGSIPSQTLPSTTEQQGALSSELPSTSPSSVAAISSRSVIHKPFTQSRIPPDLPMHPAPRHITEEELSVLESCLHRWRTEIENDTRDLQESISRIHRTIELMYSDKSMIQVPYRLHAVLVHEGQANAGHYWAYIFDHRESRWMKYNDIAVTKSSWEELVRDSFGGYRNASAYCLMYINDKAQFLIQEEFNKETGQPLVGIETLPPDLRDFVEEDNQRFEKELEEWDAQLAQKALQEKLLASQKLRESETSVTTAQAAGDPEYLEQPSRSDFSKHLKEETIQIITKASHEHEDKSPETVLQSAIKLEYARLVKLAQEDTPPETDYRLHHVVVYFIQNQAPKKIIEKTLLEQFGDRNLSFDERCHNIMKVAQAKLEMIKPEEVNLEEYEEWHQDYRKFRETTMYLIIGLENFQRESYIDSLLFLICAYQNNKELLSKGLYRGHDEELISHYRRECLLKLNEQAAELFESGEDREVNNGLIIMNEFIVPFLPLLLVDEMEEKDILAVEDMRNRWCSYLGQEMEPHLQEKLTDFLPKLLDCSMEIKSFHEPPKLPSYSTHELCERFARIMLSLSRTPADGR
Method in brief: as §1

USP28 = molecular target: T4, USP28 (UniProt Q96RU2)
T4 sequence (whole entry): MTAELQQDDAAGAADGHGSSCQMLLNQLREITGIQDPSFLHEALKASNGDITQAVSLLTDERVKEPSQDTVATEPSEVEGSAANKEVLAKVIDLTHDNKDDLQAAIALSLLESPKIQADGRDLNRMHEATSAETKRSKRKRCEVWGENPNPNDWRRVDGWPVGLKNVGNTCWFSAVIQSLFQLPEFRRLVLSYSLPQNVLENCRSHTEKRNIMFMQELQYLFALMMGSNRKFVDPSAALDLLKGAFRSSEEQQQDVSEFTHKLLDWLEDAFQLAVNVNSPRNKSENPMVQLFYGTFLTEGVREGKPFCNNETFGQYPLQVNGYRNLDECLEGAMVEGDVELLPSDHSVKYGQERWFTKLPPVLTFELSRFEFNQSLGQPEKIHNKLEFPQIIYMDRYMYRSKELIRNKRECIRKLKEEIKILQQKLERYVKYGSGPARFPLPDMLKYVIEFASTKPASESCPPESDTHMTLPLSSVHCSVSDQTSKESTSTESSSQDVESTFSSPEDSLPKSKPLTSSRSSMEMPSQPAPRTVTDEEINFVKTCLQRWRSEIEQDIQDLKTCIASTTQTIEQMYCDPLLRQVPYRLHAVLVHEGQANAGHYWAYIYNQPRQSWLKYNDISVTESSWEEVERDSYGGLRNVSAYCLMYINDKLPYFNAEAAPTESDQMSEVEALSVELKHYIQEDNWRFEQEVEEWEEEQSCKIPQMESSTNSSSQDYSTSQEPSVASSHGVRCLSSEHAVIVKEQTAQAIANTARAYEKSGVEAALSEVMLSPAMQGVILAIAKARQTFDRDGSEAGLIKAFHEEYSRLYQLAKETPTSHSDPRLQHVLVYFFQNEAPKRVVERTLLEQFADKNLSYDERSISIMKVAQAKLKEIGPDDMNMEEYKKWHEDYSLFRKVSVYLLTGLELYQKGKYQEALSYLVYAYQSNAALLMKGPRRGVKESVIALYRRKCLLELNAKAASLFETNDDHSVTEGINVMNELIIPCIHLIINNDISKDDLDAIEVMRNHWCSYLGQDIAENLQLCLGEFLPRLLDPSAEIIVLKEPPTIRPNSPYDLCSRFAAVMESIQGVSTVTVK
Method in brief: as §1

Measured: log2 ratio of Biotin-Ahx-Ub-VS probe labelling

Sequence of USP24 (Q9UPU5 whole entry): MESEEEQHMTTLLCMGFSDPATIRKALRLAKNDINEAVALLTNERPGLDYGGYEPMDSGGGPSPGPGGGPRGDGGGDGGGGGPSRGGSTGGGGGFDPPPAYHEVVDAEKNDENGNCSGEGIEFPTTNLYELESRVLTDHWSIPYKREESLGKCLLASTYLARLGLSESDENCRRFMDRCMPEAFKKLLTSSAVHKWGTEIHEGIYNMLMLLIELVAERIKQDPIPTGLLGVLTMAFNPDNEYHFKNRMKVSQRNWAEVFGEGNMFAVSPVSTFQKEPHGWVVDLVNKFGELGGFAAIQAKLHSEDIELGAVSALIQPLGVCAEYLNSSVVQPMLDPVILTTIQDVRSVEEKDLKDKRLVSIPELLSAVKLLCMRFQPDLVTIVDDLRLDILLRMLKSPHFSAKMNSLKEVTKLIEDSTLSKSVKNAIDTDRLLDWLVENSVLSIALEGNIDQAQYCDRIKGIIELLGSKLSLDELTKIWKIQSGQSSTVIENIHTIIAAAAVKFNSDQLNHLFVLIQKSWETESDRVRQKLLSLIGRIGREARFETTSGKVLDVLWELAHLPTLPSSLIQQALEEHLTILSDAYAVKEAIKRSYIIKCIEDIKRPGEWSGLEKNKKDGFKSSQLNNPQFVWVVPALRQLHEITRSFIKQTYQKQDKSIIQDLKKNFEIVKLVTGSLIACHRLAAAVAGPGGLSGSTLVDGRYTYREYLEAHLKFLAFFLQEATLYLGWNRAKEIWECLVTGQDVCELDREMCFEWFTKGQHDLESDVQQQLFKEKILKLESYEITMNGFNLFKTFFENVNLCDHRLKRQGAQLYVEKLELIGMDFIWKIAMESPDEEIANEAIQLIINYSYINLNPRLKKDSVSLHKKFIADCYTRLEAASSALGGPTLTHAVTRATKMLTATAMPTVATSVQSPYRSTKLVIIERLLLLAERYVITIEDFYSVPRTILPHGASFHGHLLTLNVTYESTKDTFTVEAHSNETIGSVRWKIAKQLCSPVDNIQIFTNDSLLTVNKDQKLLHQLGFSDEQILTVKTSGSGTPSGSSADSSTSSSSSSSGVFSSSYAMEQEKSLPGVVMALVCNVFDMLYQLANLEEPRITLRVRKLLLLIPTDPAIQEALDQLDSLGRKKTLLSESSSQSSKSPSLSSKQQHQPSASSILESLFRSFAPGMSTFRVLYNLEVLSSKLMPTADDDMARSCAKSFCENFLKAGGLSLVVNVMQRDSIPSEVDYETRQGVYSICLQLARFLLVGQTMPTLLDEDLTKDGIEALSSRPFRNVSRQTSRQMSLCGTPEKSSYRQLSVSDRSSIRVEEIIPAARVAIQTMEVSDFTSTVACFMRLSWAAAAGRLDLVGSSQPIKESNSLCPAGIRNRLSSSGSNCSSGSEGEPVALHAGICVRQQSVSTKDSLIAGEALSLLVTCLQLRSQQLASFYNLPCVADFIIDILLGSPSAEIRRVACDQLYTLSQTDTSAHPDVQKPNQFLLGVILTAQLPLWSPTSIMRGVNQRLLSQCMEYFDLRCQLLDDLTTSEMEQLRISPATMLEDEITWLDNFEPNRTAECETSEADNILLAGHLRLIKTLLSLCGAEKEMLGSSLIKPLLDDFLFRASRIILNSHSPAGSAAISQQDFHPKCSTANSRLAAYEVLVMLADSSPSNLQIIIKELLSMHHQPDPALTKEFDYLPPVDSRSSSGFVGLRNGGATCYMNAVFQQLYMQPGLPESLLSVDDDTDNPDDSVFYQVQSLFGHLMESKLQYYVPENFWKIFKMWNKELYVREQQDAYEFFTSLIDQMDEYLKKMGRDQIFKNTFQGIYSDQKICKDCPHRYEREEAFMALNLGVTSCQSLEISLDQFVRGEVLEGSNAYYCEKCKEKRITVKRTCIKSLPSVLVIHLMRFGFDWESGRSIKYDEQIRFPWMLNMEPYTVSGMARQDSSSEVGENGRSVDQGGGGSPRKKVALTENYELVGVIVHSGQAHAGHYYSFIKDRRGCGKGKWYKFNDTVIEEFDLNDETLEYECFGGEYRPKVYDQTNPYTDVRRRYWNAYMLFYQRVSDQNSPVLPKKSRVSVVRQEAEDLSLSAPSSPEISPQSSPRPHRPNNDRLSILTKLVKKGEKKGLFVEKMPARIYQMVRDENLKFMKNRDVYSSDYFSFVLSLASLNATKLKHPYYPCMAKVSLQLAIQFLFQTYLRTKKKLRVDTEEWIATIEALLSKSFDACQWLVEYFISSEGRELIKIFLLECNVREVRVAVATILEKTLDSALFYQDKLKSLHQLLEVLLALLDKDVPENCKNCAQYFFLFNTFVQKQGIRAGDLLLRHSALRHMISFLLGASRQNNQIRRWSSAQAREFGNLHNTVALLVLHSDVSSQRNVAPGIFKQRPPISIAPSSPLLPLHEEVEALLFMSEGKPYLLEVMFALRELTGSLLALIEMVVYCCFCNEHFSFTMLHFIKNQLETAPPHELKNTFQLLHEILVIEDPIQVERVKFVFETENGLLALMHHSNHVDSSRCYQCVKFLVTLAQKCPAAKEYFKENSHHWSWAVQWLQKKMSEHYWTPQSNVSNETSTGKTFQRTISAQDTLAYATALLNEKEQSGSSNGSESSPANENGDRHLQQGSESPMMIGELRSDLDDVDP

O=C(CCl)NCc1cccc(F)c1
inactive: USP19 -0.000373 | USP22 -0.171 | USP24 -0.154 | USP25 -0.362 | USP28 -0.556
